Laboratory results published in publication PMC11006913.
Positions count from the first letter of the chain named.

Tests used:
Assay in all cases: PBM; 200 nM protein, PBS
Details in all cases: dsDNA, one strand shown
VENTX [1] = target: T1, VENTX (Homo sapiens, UniProt O95231 78-163, R121Q)
T1 sequence: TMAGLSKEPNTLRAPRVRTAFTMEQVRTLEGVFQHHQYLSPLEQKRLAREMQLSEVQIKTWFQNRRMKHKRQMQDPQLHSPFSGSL

VENTX [2] = target: T2, VENTX (Homo sapiens, UniProt O95231 78-163)
T2 sequence: T1 sequence with Q44R

VENTX [3] = target: T3, VENTX (Homo sapiens, UniProt O95231 78-163, Y115F)
T3 sequence: T1 sequence with Y38F, Q44R

VAX1 [4] = target: VAX1 (Homo sapiens, UniProt Q5SQQ9 86-172)
Sequence of VAX1 (Homo sapiens, UniProt Q5SQQ9 86-172) (Q5SQQ9 86-172): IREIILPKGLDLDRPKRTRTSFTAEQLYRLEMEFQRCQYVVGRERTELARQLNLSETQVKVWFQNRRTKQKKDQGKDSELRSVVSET

VAX1 [5] = target: VAX1 (Homo sapiens, UniProt Q5SQQ9 86-172, T142I)
Sequence of VAX1 (Homo sapiens, UniProt Q5SQQ9 86-172, T142I) (Q5SQQ9 86-172 T142I): as the sequence (Q5SQQ9 86-172) above, with T57I counted along it

VAX1 [6] = target: VAX1 (Homo sapiens, UniProt Q5SQQ9 86-172, K157R)
Sequence of VAX1 (Homo sapiens, UniProt Q5SQQ9 86-172, K157R) (Q5SQQ9 86-172 K157R): as the sequence (Q5SQQ9 86-172) above, with K72R counted along it

HOXB6 [7] = target: HOXB6 (Homo sapiens, UniProt P17509 132-218, K202E)
Sequence of HOXB6 (Homo sapiens, UniProt P17509 132-218, K202E) (P17509 132-218 K202E): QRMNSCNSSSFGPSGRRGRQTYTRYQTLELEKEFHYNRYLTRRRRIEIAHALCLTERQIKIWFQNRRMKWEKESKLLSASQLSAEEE

HOXA2 [8] = target: HOXA2 (Homo sapiens, UniProt O43364 129-215, R185T)
Sequence of HOXA2 (Homo sapiens, UniProt O43364 129-215, R185T) (O43364 129-215 R185T): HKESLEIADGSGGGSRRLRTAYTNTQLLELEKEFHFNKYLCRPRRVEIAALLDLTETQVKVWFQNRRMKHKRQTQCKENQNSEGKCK

ALX1 [9] = target: ALX1 (Homo sapiens, UniProt Q15699 118-204, L144V)
Sequence of ALX1 (Homo sapiens, UniProt Q15699 118-204, L144V) (Q15699 118-204 L144V): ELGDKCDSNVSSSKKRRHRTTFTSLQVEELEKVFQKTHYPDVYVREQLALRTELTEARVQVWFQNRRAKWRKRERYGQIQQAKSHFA

ALX3 [10] = target: ALX3 (Homo sapiens, UniProt O95076 139-225, N203Q)
Sequence of ALX3 (Homo sapiens, UniProt O95076 139-225, N203Q) (O95076 139-225 N203Q): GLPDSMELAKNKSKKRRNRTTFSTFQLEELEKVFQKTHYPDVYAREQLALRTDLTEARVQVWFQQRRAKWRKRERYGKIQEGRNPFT

HOXA2 [11] = target: HOXA2 (Homo sapiens, UniProt O43364 129-215, R185K)
Sequence of HOXA2 (Homo sapiens, UniProt O43364 129-215, R185K) (O43364 129-215 R185K): as the sequence (O43364 129-215 R185T) above, with T57K counted along it

ALX1 [12] = target: ALX1 (Homo sapiens, UniProt Q15699 118-204, L144R)
Sequence of ALX1 (Homo sapiens, UniProt Q15699 118-204, L144R) (Q15699 118-204 L144R): as the sequence (Q15699 118-204 L144V) above, with V27R counted along it

ALX3 [13] = target: ALX3 (Homo sapiens, UniProt O95076 139-225)
Sequence of ALX3 (Homo sapiens, UniProt O95076 139-225) (O95076 139-225): as the sequence (O95076 139-225 N203Q) above, with Q65N counted along it

ALX3 [14] = target: ALX3 (Homo sapiens, UniProt O95076 139-225, L168Q)
Sequence of ALX3 (Homo sapiens, UniProt O95076 139-225, L168Q) (O95076 139-225 L168Q): as the sequence (O95076 139-225 N203Q) above, with L30Q, Q65N counted along it

ALX3 [15] = target: ALX3 (Homo sapiens, UniProt O95076 139-225, L168V)
Sequence of ALX3 (Homo sapiens, UniProt O95076 139-225, L168V) (O95076 139-225 L168V): as the sequence (O95076 139-225 N203Q) above, with L30V, Q65N counted along it

HOXA2 [16] = target: HOXA2 (Homo sapiens, UniProt O43364 129-215, Y150S)
Sequence of HOXA2 (Homo sapiens, UniProt O43364 129-215, Y150S) (O43364 129-215 Y150S): as the sequence (O43364 129-215 R185T) above, with Y22S, T57R counted along it

ALX1 [17] = target: ALX1 (Homo sapiens, UniProt Q15699 118-204)
Sequence of ALX1 (Homo sapiens, UniProt Q15699 118-204) (Q15699 118-204): as the sequence (Q15699 118-204 L144V) above, with V27L counted along it

ALX3 [18] = target: ALX3 (Homo sapiens, UniProt O95076 139-225, N203S)
Sequence of ALX3 (Homo sapiens, UniProt O95076 139-225, N203S) (O95076 139-225 N203S): as the sequence (O95076 139-225 N203Q) above, with Q65S counted along it

HOXA2 [19] = target: HOXA2 (Homo sapiens, UniProt O43364 129-215)
Sequence of HOXA2 (Homo sapiens, UniProt O43364 129-215) (O43364 129-215): as the sequence (O43364 129-215 R185T) above, with T57R counted along it

HOXB6 [20] = target: HOXB6 (Homo sapiens, UniProt P17509 132-218)
Sequence of HOXB6 (Homo sapiens, UniProt P17509 132-218) (P17509 132-218): as the sequence (P17509 132-218 K202E) above, with E71K counted along it

HOXD13 [21] = target: HOXD13 (Homo sapiens, UniProt P35453 263-343)
Sequence of HOXD13 (Homo sapiens, UniProt P35453 263-343) (P35453 263-343): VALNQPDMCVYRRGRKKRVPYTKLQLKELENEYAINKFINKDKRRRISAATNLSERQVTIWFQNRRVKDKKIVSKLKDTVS

HOXD13 [22] = target: HOXD13 (Homo sapiens, UniProt P35453 263-343, T313A)
Sequence of HOXD13 (Homo sapiens, UniProt P35453 263-343, T313A) (P35453 263-343 T313A): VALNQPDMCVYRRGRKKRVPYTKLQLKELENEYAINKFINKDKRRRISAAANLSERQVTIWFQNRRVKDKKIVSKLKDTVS

HOXA4 = HOXA4 (Homo sapiens, UniProt Q00056 201-287, R217L)
Sequence of HOXA4 (Q00056 201-287 R217L): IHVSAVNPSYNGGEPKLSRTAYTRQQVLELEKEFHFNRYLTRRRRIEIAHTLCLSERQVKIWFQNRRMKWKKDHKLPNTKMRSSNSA

NKX2-6 = target: T4, NKX2-6 (Homo sapiens, UniProt A6NCS4 118-204, R150C)
T4 sequence: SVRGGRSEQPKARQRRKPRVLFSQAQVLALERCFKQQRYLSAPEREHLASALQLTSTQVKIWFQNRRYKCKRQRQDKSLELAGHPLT

PROP1 [23] = target: PROP1 (Homo sapiens, UniProt O75360 56-141)
Sequence of PROP1 (Homo sapiens, UniProt O75360 56-141) (O75360 56-141): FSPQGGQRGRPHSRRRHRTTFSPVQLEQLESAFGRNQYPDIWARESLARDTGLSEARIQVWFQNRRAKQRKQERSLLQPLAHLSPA

PROP1 [24] = target: PROP1 (Homo sapiens, UniProt O75360 56-141, R99H)
Sequence of PROP1 (Homo sapiens, UniProt O75360 56-141, R99H) (O75360 56-141 R99H): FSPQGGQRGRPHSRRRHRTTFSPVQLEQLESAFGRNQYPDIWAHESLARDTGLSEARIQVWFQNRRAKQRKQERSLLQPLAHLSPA

PROP1 [25] = target: PROP1 (Homo sapiens, UniProt O75360 56-141, F88S)
Sequence of PROP1 (Homo sapiens, UniProt O75360 56-141, F88S) (O75360 56-141 F88S): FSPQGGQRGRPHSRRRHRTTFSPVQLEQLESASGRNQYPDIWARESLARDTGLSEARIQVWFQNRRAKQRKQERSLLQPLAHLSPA

CCCACGCA
binding signal (VENTX [1]): 8.08 upbm affinity estimate (log intensity, higher = more binding, comparable within an allelic series) | binding signal (VENTX [2]): 7.93 upbm affinity estimate (log intensity, higher = more binding, comparable within an allelic series) | binding signal (VENTX [3]): 7.96 upbm affinity estimate (log intensity, higher = more binding, comparable within an allelic series) | binding signal (VAX1 [4]): 7.08 upbm affinity estimate (log intensity, higher = more binding, comparable within an allelic series) | binding signal (VAX1 [5]): 7.21 upbm affinity estimate (log intensity, higher = more binding, comparable within an allelic series) | binding signal (VAX1 [6]): 7.04 upbm affinity estimate (log intensity, higher = more binding, comparable within an allelic series)

GCCCAGGC
binding signal (VENTX [1]): 7.88 upbm affinity estimate (log intensity, higher = more binding, comparable within an allelic series) | binding signal (VENTX [2]): 7.61 upbm affinity estimate (log intensity, higher = more binding, comparable within an allelic series) | binding signal (VENTX [3]): 7.8 upbm affinity estimate (log intensity, higher = more binding, comparable within an allelic series) | binding signal (HOXB6 [7]): 8.91 upbm affinity estimate (log intensity, higher = more binding, comparable within an allelic series) | binding signal (HOXA2 [8]): 6.96 upbm affinity estimate (log intensity, higher = more binding, comparable within an allelic series) | binding signal (ALX1 [9]): 6.2 upbm affinity estimate (log intensity, higher = more binding, comparable within an allelic series) | binding signal (ALX3 [10]): 7.68 upbm affinity estimate (log intensity, higher = more binding, comparable within an allelic series) | binding signal (HOXA2 [11]): 10 upbm affinity estimate (log intensity, higher = more binding, comparable within an allelic series) | binding signal (ALX1 [12]): 6.3 upbm affinity estimate (log intensity, higher = more binding, comparable within an allelic series) | binding signal (ALX3 [13]): 7.31 upbm affinity estimate (log intensity, higher = more binding, comparable within an allelic series) | binding signal (ALX3 [14]): 7.59 upbm affinity estimate (log intensity, higher = more binding, comparable within an allelic series) | binding signal (ALX3 [15]): 7.69 upbm affinity estimate (log intensity, higher = more binding, comparable within an allelic series) | binding signal (HOXA2 [16]): 10.3 upbm affinity estimate (log intensity, higher = more binding, comparable within an allelic series) | binding signal (ALX1 [17]): 6.12 upbm affinity estimate (log intensity, higher = more binding, comparable within an allelic series) | binding signal (ALX3 [18]): 7.71 upbm affinity estimate (log intensity, higher = more binding, comparable within an allelic series) | binding signal (HOXA2 [19]): 7.01 upbm affinity estimate (log intensity, higher = more binding, comparable within an allelic series) | binding signal (HOXB6 [20]): 8.63 upbm affinity estimate (log intensity, higher = more binding, comparable within an allelic series)

ACTTATAA
binding signal (VENTX [1]): 9.95 upbm affinity estimate (log intensity, higher = more binding, comparable within an allelic series) | binding signal (VENTX [2]): 10.5 upbm affinity estimate (log intensity, higher = more binding, comparable within an allelic series) | binding signal (VENTX [3]): 10 upbm affinity estimate (log intensity, higher = more binding, comparable within an allelic series) | binding signal (HOXD13 [21]): 11.3 upbm affinity estimate (log intensity, higher = more binding, comparable within an allelic series) | binding signal (HOXD13 [22]): 11 upbm affinity estimate (log intensity, higher = more binding, comparable within an allelic series)

GGCGGCCC
binding signal (VENTX [1]): 8.11 upbm affinity estimate (log intensity, higher = more binding, comparable within an allelic series) | binding signal (VENTX [2]): 8.22 upbm affinity estimate (log intensity, higher = more binding, comparable within an allelic series) | binding signal (VENTX [3]): 8.03 upbm affinity estimate (log intensity, higher = more binding, comparable within an allelic series) | binding signal (HOXA2 [8]): 7.21 upbm affinity estimate (log intensity, higher = more binding, comparable within an allelic series) | binding signal (HOXA2 [11]): 9.97 upbm affinity estimate (log intensity, higher = more binding, comparable within an allelic series) | binding signal (HOXA2 [16]): 10.3 upbm affinity estimate (log intensity, higher = more binding, comparable within an allelic series) | binding signal (HOXA2 [19]): 7.16 upbm affinity estimate (log intensity, higher = more binding, comparable within an allelic series)

CCATTAGC
binding signal (VENTX [1]): 12.2 upbm affinity estimate (log intensity, higher = more binding, comparable within an allelic series) | binding signal (VENTX [2]): 12.9 upbm affinity estimate (log intensity, higher = more binding, comparable within an allelic series) | binding signal (VENTX [3]): 11.9 upbm affinity estimate (log intensity, higher = more binding, comparable within an allelic series) | binding signal (HOXA2 [8]): 12.3 upbm affinity estimate (log intensity, higher = more binding, comparable within an allelic series) | binding signal (HOXA4): 11.4 upbm affinity estimate (log intensity, higher = more binding, comparable within an allelic series) | binding signal (HOXA2 [11]): 13.1 upbm affinity estimate (log intensity, higher = more binding, comparable within an allelic series) | binding signal (HOXA2 [16]): 10.6 upbm affinity estimate (log intensity, higher = more binding, comparable within an allelic series) | binding signal (HOXA2 [19]): 12 upbm affinity estimate (log intensity, higher = more binding, comparable within an allelic series) | binding signal (VAX1 [6]): 12.4 upbm affinity estimate (log intensity, higher = more binding, comparable within an allelic series)

CCCGACCG
binding signal (VENTX [1]): 8.21 upbm affinity estimate (log intensity, higher = more binding, comparable within an allelic series) | binding signal (VENTX [2]): 8.16 upbm affinity estimate (log intensity, higher = more binding, comparable within an allelic series) | binding signal (VENTX [3]): 8.1 upbm affinity estimate (log intensity, higher = more binding, comparable within an allelic series) | binding signal (NKX2-6): 9.21 upbm affinity estimate (log intensity, higher = more binding, comparable within an allelic series) | binding signal (ALX3 [10]): 7.73 upbm affinity estimate (log intensity, higher = more binding, comparable within an allelic series) | binding signal (ALX3 [13]): 7.81 upbm affinity estimate (log intensity, higher = more binding, comparable within an allelic series) | binding signal (ALX3 [14]): 7.73 upbm affinity estimate (log intensity, higher = more binding, comparable within an allelic series) | binding signal (ALX3 [15]): 7.72 upbm affinity estimate (log intensity, higher = more binding, comparable within an allelic series) | binding signal (ALX3 [18]): 7.76 upbm affinity estimate (log intensity, higher = more binding, comparable within an allelic series)

GCTTATTA
binding signal (VENTX [1]): 10.2 upbm affinity estimate (log intensity, higher = more binding, comparable within an allelic series) | binding signal (VENTX [2]): 10.8 upbm affinity estimate (log intensity, higher = more binding, comparable within an allelic series) | binding signal (VENTX [3]): 10.3 upbm affinity estimate (log intensity, higher = more binding, comparable within an allelic series) | binding signal (HOXA2 [8]): 10.9 upbm affinity estimate (log intensity, higher = more binding, comparable within an allelic series) | binding signal (HOXA2 [11]): 12.2 upbm affinity estimate (log intensity, higher = more binding, comparable within an allelic series) | binding signal (HOXA2 [16]): 10.7 upbm affinity estimate (log intensity, higher = more binding, comparable within an allelic series) | binding signal (HOXA2 [19]): 10.7 upbm affinity estimate (log intensity, higher = more binding, comparable within an allelic series)

CTGGCAGC
binding signal (VENTX [1]): 8.09 upbm affinity estimate (log intensity, higher = more binding, comparable within an allelic series) | binding signal (VENTX [2]): 8.14 upbm affinity estimate (log intensity, higher = more binding, comparable within an allelic series) | binding signal (VENTX [3]): 8.07 upbm affinity estimate (log intensity, higher = more binding, comparable within an allelic series)

CAGAGGGC
binding signal (VENTX [1]): 8.16 upbm affinity estimate (log intensity, higher = more binding, comparable within an allelic series) | binding signal (VENTX [2]): 8.02 upbm affinity estimate (log intensity, higher = more binding, comparable within an allelic series) | binding signal (VENTX [3]): 8.12 upbm affinity estimate (log intensity, higher = more binding, comparable within an allelic series) | binding signal (HOXB6 [7]): 9.04 upbm affinity estimate (log intensity, higher = more binding, comparable within an allelic series) | binding signal (HOXB6 [20]): 9.01 upbm affinity estimate (log intensity, higher = more binding, comparable within an allelic series)

AAATTACC
binding signal (VENTX [1]): 11.1 upbm affinity estimate (log intensity, higher = more binding, comparable within an allelic series) | binding signal (VENTX [2]): 11.5 upbm affinity estimate (log intensity, higher = more binding, comparable within an allelic series) | binding signal (VENTX [3]): 11 upbm affinity estimate (log intensity, higher = more binding, comparable within an allelic series) | binding signal (HOXB6 [7]): 9.94 upbm affinity estimate (log intensity, higher = more binding, comparable within an allelic series) | binding signal (HOXB6 [20]): 11.6 upbm affinity estimate (log intensity, higher = more binding, comparable within an allelic series)

TTACATAA
binding signal (VENTX [1]): 9.95 upbm affinity estimate (log intensity, higher = more binding, comparable within an allelic series) | binding signal (VENTX [2]): 10.4 upbm affinity estimate (log intensity, higher = more binding, comparable within an allelic series) | binding signal (VENTX [3]): 9.97 upbm affinity estimate (log intensity, higher = more binding, comparable within an allelic series)

CTCCGTCC
binding signal (VENTX [1]): 8.11 upbm affinity estimate (log intensity, higher = more binding, comparable within an allelic series) | binding signal (VENTX [2]): 8.05 upbm affinity estimate (log intensity, higher = more binding, comparable within an allelic series) | binding signal (VENTX [3]): 8.03 upbm affinity estimate (log intensity, higher = more binding, comparable within an allelic series) | binding signal (ALX1 [9]): 6.35 upbm affinity estimate (log intensity, higher = more binding, comparable within an allelic series) | binding signal (ALX1 [12]): 6.21 upbm affinity estimate (log intensity, higher = more binding, comparable within an allelic series) | binding signal (PROP1 [23]): 6.5 upbm affinity estimate (log intensity, higher = more binding, comparable within an allelic series) | binding signal (PROP1 [24]): 6.55 upbm affinity estimate (log intensity, higher = more binding, comparable within an allelic series) | binding signal (PROP1 [25]): 6.51 upbm affinity estimate (log intensity, higher = more binding, comparable within an allelic series) | binding signal (ALX1 [17]): 6.3 upbm affinity estimate (log intensity, higher = more binding, comparable within an allelic series)
